The list is not random: actives were taken first. Their share in the collection is about 16%.
TDP1 inh: qHTS Assay for Inhibitors of Tyrosyl-DNA Phosphodiesterase (TDP1); Potency, µM (doses to about 130 µM), for inactives: top-dose activity change, negative = inhibition, hits mostly inhibitors; recombinant TDP1, AlphaScreen DNA substrate cleavage; Tyrosyl-DNA phosphodiesterase 1 (Homo sapiens), Q9NUW8; 350,000 tested, 0.28% active; further: potency means the concentration at half of the fitted maximal effect; on the % scale 0 is the no-effect control and ±100 the full control effect; nearly all actives have a fitted effect of over 40% in size
Target sequence (Q9NUW8 whole entry, looked up): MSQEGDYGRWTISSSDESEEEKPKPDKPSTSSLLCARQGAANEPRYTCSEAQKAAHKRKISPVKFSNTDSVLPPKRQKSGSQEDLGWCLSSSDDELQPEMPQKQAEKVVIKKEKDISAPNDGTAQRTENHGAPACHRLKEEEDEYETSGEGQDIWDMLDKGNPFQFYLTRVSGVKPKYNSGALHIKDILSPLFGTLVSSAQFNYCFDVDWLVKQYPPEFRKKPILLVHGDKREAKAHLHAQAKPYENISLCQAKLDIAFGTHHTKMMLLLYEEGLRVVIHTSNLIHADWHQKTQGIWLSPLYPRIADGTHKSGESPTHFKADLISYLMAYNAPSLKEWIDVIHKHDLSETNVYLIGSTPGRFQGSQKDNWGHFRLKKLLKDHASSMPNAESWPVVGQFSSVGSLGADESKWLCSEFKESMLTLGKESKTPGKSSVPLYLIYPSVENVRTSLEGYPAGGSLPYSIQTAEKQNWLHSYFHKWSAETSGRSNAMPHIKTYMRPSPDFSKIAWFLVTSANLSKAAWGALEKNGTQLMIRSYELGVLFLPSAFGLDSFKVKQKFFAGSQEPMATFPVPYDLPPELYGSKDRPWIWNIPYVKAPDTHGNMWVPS
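E. coli-derived human Tdp1, 1 nM final. Cpd preinc 15 min RT; substrate 15 nM final, 5 min RT; AS bead mix 10 ug/ml final, 10 min RT. Signal loss = tyrosine-FITC cleavage. No-enzyme wells = max signal.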
miR-21 reporter: qHTS Assay for Modulators of miRNAs and/orActivators of miR-21; HeLa miR-21 FLuc reporter, luciferase, 48 h; Potency, µM (top dose mostly 38.3 µM), for the others: at the highest dose activity change, positive = activation, most hits filed as activators; 340,000 tested, under 10 active; AID 2288, 2010;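 further: % of control where 0% means no effect; miR-21 action dims this reporter so a rising signal means less miR-21 action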
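HeLa cells stably expressing CMV-driven firefly luciferase with a downstream miR-21 binding sequence, endogenously expressing miR-21, were treated with titrations (up to about 40uM final) for 48 hours at 37 degree Celsius. Luciferase luminescence was read after lysis.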
uPA generation: qHTS for Inhibitors of Cell Surface uPA Generation; cell surface uPA generation assay, qHTS; Potency, µM (doses to about 38.3 µM), for inactives: top-dose activity change, negative = inhibition, most hits filed as inhibitors; 330,000 tested, 0.31% active; active means well fitted inhibition curve with a large enough effect; inconclusive means small, poorly fitted or top-dose-only effect; inactive means no such curve, though single readings can be large or run the other way; tested in mouse RAW 264.7 cells; further: potency means the concentration at half of the fitted maximal effect; on the % scale 0 is the no-effect control and ±100 the full control effect; nearly all actives have a fitted effect of over 55% in size
TDP1 cell CPT: qHTS for Inhibitors of human tyrosyl-DNA phosphodiesterase 1 (TDP1): qHTS in cells in presence of CPT | chicken DT40 Tdp1-/-;hTDP1 cells + 20 nM CPT, ATP luminescence, 48 h | Potency, µM (titrated, usually from 46.2 µM), for the others: top-dose activity change, negative = growth inhibition, actives largely listed as inhibitors | 420,000 tested, 12% active; further: potency means the concentration at half of the fitted maximal effect; on the % scale 0 is the no-effect control and ±100 the full control effect; nearly all actives have a fitted effect of over 55% in size
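Chicken DT40 Tdp1-/- cells stably complemented with human TDP1 were seeded at 400 cells/well in medium containing 20 nM camptothecin, exposed to pin-transferred compounds, and grown at 37 °C for at least 48 hr. Viability was read as ATP luminescence.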
TDP1 cell noCPT: qHTS for Inhibitors of human tyrosyl-DNA phosphodiesterase 1 (TDP1): qHTS in cells in absence of CPT | DT40 Tdp1-/- hTDP1 cells, no CPT, ATP luminescence, 48 h | Potency, µM (series often up to 46.2 µM), for the others: at the highest dose activity change, negative = growth inhibition, most hits filed as inhibitors | 420,000 tested, 15% active; further: potency means the concentration at half of the fitted maximal effect; on the % scale 0 is the no-effect control and ±100 the full control effect; nearly all actives have a fitted effect of over 55% in size
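Compound effects on proliferation are scored in DT40 Tdp1-/-;hTDP1 cells in the absence of CPT. ATP levels (CellTiter-Glo luminescence) are recorded after a ≥48 hr, 37 °C incubation.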
* hit, by the source's call; ? = inconclusive; · = no result given; [ ] = remark or other dose. Unless noted, the call rests on the fitted dose curve; in most records, active means well fitted curve in the direction sought with a large enough effect; inconclusive means small, poorly fitted or top-dose-only effect, or another doubt; inactive means no such curve, though single readings can be large; an effect the other way counts as inactive or inconclusive.

SMILES	TDP1 inh	miR-21 reporter	uPA generation	TDP1 cell CPT	TDP1 cell noCPT
C/C(=N\NC(=O)c1cc(O)cc(O)c1)c1ccc(NC(=O)Cc2ccccc2)cc1	1.8µM*	-33%	-1%	-1%	-2%
Cc1cc(C(=O)COc2ccc(F)cc2Br)c(C)n1C	4%	-43%	2%	-12%	-12%
Cc1c(Cl)cccc1N=Cc1ccc([N+](=O)[O-])s1	2%	?	·	?	?
Cc1nn(C)c(C(=O)N/N=C/c2ccc(-c3ccccc3)cc2)c1Cl	3%	-5%	-6%	-23%	-14%
Cc1ccc(Cn2c(C)c3cnn(CC(=O)N4CCN(c5ccc(F)cc5)CC4)c(=O)c3c2C)cc1	8%	5%	·	10µM*	12µM*
CCCC(=O)NC(c1ccccc1)c1c(O)ccc2ccccc12 (centres undefined)	·	10%	-6%	?	8.2µM*
Nc1nc(Cl)nc2c1ncn2[C@@H]1O[C@H](CO)[C@H](O)C1F (some centres undefined)	4%	·	·	·	·
CS(=O)(=O)c1ccc2nc(NC(=O)C3CC3)sc2c1	·	·	?	-12%	-25%
COc1ccc(S(=O)(=O)N2CCN(CC(=O)Nc3ccccc3Cl)CC2)cc1	2%	-7%	-6%	?	-23%
CCC(=O)N(Cc1cc2cc(OC)ccc2[nH]c1=O)c1ccc(C)cc1	·	5%	-1%	?	10µM*
Cc1ccc(C(=O)N/N=C2\CCc3ccccc32)c(C)c1	3%	-33%	-6%	?	?
CCOc1nc(Nc2ccc(OC)c(Cl)c2)nc(N2CCN(c3ccc(OC)cc3)CC2)n1	6%	3%	-7%	18µM*	23µM*
CC1Cc2ccccc2N1CC(=O)Nc1ccc2c(c1)OCO2 (centres undefined)	2%	1%	·	-26%	?
COC(=O)c1cc(NC(=O)c2cc(C(C)(C)C)nn2Cc2ccc(F)cc2)ccc1N1CCOCC1	1%	?	?	?	18µM*
Nc1ccc(-c2nc3ccc(N)cc3o2)cc1	2%	8%	7.9µM*	-29%	?
O=C(NCCN1CCCC1)c1ccc2c(=O)n(CCc3ccccc3)c(=O)[nH]c2c1	6%	-22%	-3%	18µM*	29µM*
CCC1(c2ccccc2)NC(=O)N(CC(=O)Nc2cc(S(=O)(=O)N3CCOCC3)ccc2OC(C)C)C1=O (centres undefined)	-6%	·	10%	-22%	?
CN(C)S(=O)(=O)c1cccc(NC(=O)c2cc([N+](=O)[O-])ccc2N2CCCCC2)c1	1%[56.1 µM]	·	-1%	?	?
O=C(c1cccs1)N(Cc1ccco1)C1CCS(=O)(=O)C1 (centres undefined)	10%	-6%	·	1%	-2%
Cc1sc2nc(-c3ccncc3)[nH]c(=O)c2c1-c1ccccc1	3%	-8%	·	·	·
CS(=O)(=O)N(Cc1ccccc1)c1ccc(C(=O)Nc2ccc(Cl)cc2)cc1	1%[12.3 µM]	-4%	·	?	5.8µM*
CC(=O)Nc1ccn(C2CC3OCC(NC(=O)C4CCCN4C(=O)OC(C)(C)C)C3O2)c(=O)n1 (centres undefined)	8%	·	·	·	·
NC(=S)N/N=C/c1ccc(C(F)(F)F)cc1	-6%	16%	-9%	21µM*	16µM*
COc1ccc(N2CCC(CNC(=S)Nc3ccc(C)cc3C)C2)cc1 (centres undefined)	14%	9%	?	?	18µM*
COc1ccc(Nc2ncnc3scc(-c4ccc(F)cc4)c23)cc1	1%	-4%	·	?	?
CCN1CCN(c2ccc(S(=O)(=O)N3CCCCC3)cc2NC(=O)c2cccc(OC(F)F)c2)CC1	10%	·	-5%	?	21µM*
